Bioassay records as filed in PubChem BioAssay.
T cruzi growth-1: inhibitors of T. cruzi proliferation; T. cruzi beta-gal in NIH3T3, GalScreen luminescence, 90 h; inhibition, % at 8.34 µM; 77,000 compounds, 5.9% hits; AID 624255;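 active = mean inhibition above about 93%, with at least 55% of replicates each passing it, limit read from the data, passing the limit was not always enough; inconclusive = only one of those two conditions holds; inactive = neither condition holds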
C diff HTS: blocks growth of Clostridium difficile; AID 1259249; Clostridium difficile clinical isolate growth, OD600, 24 h; hits give low values; 86,000 compounds, 0.25% hits; growth activity, negative = inhibition, % at 16 µg/mL (by protocol);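 active = mean growth activity at or below -80% and every replicate also at or below -80%; inconclusive = mean at or below -80% but some replicate above -80%; inactive = mean growth activity above -80%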;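 also: 0% = DMSO wells and -100% = levofloxacin 16 µg/mL wells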
Pf Dd2 inh: P. falciparum Dd2 growth inhibition | activity change, % at 10 µM | 94,000 compounds, 2.3% hits | SYBR Green, 72 h; hits give low values | AID 1159554; in the data active = activity change below about -80%; inconclusive = no clear call, values can overlap the other calls
T cruzi growth-2: inhibitors of T. cruzi proliferation | shares compounds with T cruzi growth-1 | T. cruzi beta-gal in NIH3T3, GalScreen luminescence, 90 h | inhibition, % at 8.35 µM | 5,600 compounds, 72% hits;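 active = mean replicate inhibition above about 95% and at least 55% of replicates individually reaching it, limit read from the data; inconclusive = only one of the two criteria is met; inactive = neither criterion is met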
T cruzi growth-3: inhibitors of T. cruzi proliferation | shares compounds with T cruzi growth-1 | AID 651740 | T. cruzi beta-gal in NIH3T3, GalScreen luminescence, 90 h | inhibition, % at 2.09 µM | 5,600 compounds, 21% hits;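 active = mean inhibition above about 95%, with at least 55% of replicates also reaching it, limit read from the data; inconclusive = meets just one of the two conditions; inactive = meets neither condition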;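 also: plate controls were neutral control median for no effect and positive control median for full effect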
3T3 cytotox: kills mouse NIH/3T3 fibroblasts; 5,600 compounds, 14% hits; AID 651742; NIH/3T3 viability, CellTiter-Glo ATP luminescence, 90 h; shares compounds with T cruzi growth-1; cytotoxicity (signal decrease), % at 8.35 µM;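 active = mean signal decrease across replicates above about 35% based on untreated-well scatter, with enough replicates individually passing, limit read from the data; inconclusive = no rule stated though some were filed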;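 also: 0% = median of neutral control wells and 100% = median of positive control wells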
NIH3T3 tox 2: cytotoxicity in mouse NIH/3T3 fibroblasts; 5,600 compounds, 56% hits; shares compounds with T cruzi growth-1; inhibition, % at 24.9 µM; NIH/3T3 viability, CellTiter-Glo ATP luminescence, 90 h;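 active = mean loss of cell viability signal at or above a set limit, and enough replicates individually reaching it; inconclusive = meets only the mean limit or only the replicate share; inactive = meets neither condition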;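 also: 0% = median of neutral control wells and 100% = median of positive control wells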
* = called active by the depositor; ? = inconclusive; / = no result given. The list is not random: actives were taken first. Their share in the collection is about 6.7%.

SMILES | T cruzi growth-1 | C diff HTS | Pf Dd2 inh | others
O=C(N[C@H]1CC[C@@H](CCNS(=O)(=O)c2ccc(Cl)cc2)O[C@@H]1CO)c1cnccn1 | -40 | -2 | 22
O=C(N[C@@H]1CC[C@@H](CCNC(=O)C2CCCC2)O[C@H]1CO)c1ccncc1 | / | -1 | -3
Cc1ccccc1-c1ccc([C@H]2[C@H]3CN(C(=O)NC4CCCC4)CCCCN3[C@H]2CO)cc1 | 112* | 10 | -8 | T cruzi growth-2=105*;T cruzi growth-3=53;3T3 cytotox=-11;NIH3T3 tox 2=55*
Cc1ccc(S(=O)(=O)N(C)C[C@@H]2Oc3cc(C#CC4CCCC4)ccc3S(=O)(=O)N([C@H](C)CO)C[C@H]2C)cc1 | 128* | 16 | -65 | T cruzi growth-2=103*;T cruzi growth-3=?;3T3 cytotox=74*;NIH3T3 tox 2=66*
O=C(C1CC1)N1[C@H](CO)[C@@H](c2ccccc2)C12CN(CCC(F)(F)F)C2 | / | 3 | -9
CCC(=O)N(C)C[C@H]1Oc2cc(C#CCN(C)C)ccc2S(=O)(=O)N([C@H](C)CO)C[C@H]1C | 66 | -1 | 5
COCC#Cc1ccc([C@@H]2[C@H]3CN(C(=O)Nc4ccc(F)cc4)CC(=O)N3[C@H]2CO)cc1 | / | -8 | 23
COc1ccc(S(=O)(=O)N(C)C[C@H]2OCc3cnnn3CCCC(=O)N([C@@H](C)CO)C[C@H]2C)cc1 | ? | 3 | -3 | T cruzi growth-2=7;T cruzi growth-3=24;3T3 cytotox=2;NIH3T3 tox 2=4
C[C@@H]1CCCCO[C@@H](CN(C)C(=O)Nc2ccccc2)[C@@H](C)CN([C@H](C)CO)C(=O)c2cc(NC(=O)Cc3ccccc3)ccc2O1 | 6 | / | -19
COc1ccc2c3c(n(C)c2c1)[C@@H](CO)N(Cc1ccc(F)cc1)CC31CCN(CC2CCOCC2)CC1 | / | 4 | -49
COc1ccc(S(=O)(=O)N(C)C[C@@H]2Oc3cc(C#CC4CC4)ccc3S(=O)(=O)N([C@@H](C)CO)C[C@H]2C)cc1 | 112* | 9 | -76 | T cruzi growth-2=102*;T cruzi growth-3=77;3T3 cytotox=53*;NIH3T3 tox 2=40*
CO[C@@H]1CN(C)C(=O)c2cc(NC(=O)C3CC3)ccc2OC[C@@H](C)N(Cc2cc(F)ccc2F)C[C@@H]1C | 80 | / | -64
COc1ccccc1CN1[C@@H]2CNC[C@H]1C2c1ccc(-c2cccnc2)cc1 (some centres undefined) | / | 17 | 21
C/C=C/c1ccc([C@@H]2[C@@H](CO)N3CCCCN(S(=O)(=O)c4cccs4)C[C@H]23)cc1 | 75 | 53 | -14
CCNC(=O)C[C@@H]1CC[C@H]2[C@@H](COC[C@H](O)CN2C(=O)Nc2ccc(C(F)(F)F)cc2)O1 | -22 | 67 | 3
COc1ccc(NC(=O)Nc2ccc3c(c2)[C@@H]2C[C@H](CC(=O)NCCc4ccccc4)O[C@H](CO)[C@@H]2O3)cc1 | 159* | 1 | -45 | T cruzi growth-2=105*;T cruzi growth-3=101*;3T3 cytotox=-28;NIH3T3 tox 2=-7
COc1ccc(-c2ccccc2[C@H]2[C@@H](CO)N(C(=O)NC3CCCCC3)[C@H]2C#N)cc1 | / | 9 | -10
C[C@@H]1CN([C@H](C)CO)C(=O)c2cccc(NC(=O)Nc3ccccc3)c2O[C@@H]1CN(C)C | -24 | -5 | -33
O=C(Nc1ccccc1F)N1C[C@@H]2[C@H](c3ccccc31)[C@H](CO)N2C(=O)C1CC1 | -16 | -1 | 1
C[C@@H]1CN([C@H](C)CO)C(=O)c2cc(NC(=O)Nc3cccc4ccccc34)ccc2O[C@@H](C)CCCCO[C@H]1CN(C)S(=O)(=O)c1ccc(Cl)cc1 | 23 | 5 | ?
COC(=O)[C@H]1[C@H](CO)[C@H]2Cn3c(ccc(-c4cccc(F)c4)c3=O)[C@H]2N1Cc1ccccn1 | 20 | -4 | 9
O=C(NCC[C@@H]1CC[C@@H](NC(=O)c2ccccc2F)[C@@H](CO)O1)c1ccc2c(c1)OCO2 | 0 | / | 0
COCC#Cc1ccc([C@H]2[C@@H](CO)N3C(=O)CN(C(=O)C4CCOCC4)C[C@H]23)cc1 | / | 4 | 31
